ALDH1A1 block – blocks purified human ALDH1A1 activity; P00352; Purified ALDH1A1, NADH fluorescence, propionaldehyde substrate; Potency, µM (doses to about 75.3 µM), actives largely listed as inhibitors; 220,000 tested, 7.3% active; AID 1030
Target sequence (P00352 whole entry, looked up): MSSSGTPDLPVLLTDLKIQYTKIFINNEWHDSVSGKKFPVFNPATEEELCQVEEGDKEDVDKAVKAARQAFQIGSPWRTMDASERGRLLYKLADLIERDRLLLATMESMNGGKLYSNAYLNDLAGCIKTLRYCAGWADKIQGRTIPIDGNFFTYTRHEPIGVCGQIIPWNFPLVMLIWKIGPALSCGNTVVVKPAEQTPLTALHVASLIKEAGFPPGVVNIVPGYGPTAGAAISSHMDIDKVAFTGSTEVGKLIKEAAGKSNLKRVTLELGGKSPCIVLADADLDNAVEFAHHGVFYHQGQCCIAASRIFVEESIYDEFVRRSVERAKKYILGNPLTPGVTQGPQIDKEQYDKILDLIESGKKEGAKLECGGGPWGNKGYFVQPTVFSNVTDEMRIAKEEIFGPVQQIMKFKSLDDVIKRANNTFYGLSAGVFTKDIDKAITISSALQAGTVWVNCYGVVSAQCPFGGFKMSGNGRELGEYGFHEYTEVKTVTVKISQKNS
KinaseGlo FLuc – counter-screen: inhibitors of Kinase-Glo firefly luciferase; Kinase-Glo luciferase, ATP luminescence, 8 min; Q27757; AID 1379; Potency, µM (series often up to 38.3 µM), actives largely listed as inhibitors; 200,000 tested, 0.28% active; active means well fitted inhibition curve with a large enough effect; inconclusive means small, poorly fitted or top-dose-only effect; further: nearly all actives have a fitted effect of over 60% in size
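Light output from Kinase-Glo luciferase with luciferin and 10 uM ATP in 50 mM imidazole pH 7.2, KCl, MgCl2, Tween 20, BSA; compound pin-delivered, 8-min ambient incubation, then luminescence read.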
HPGD block – inhibitors of human 15-hydroxyprostaglandin dehydrogenase (HPGD). P15428. purified HPGD, NADH fluorescence kinetic, PGE2 substrate. Potency, µM, most hits filed as inhibitors. 150,000 tested, 4.3% active. AID 894
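NADH formation kinetics: reaction with 30 uM PGE2 and 1 mM NAD+ (final), 20 nM enzyme, Tris-HCl pH 8 with Tween 20, after 15 min compound preincubation at room temperature. Fluorescence change, last versus first of five reads.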
LMNA splice mod – changes lamin A minigene splicing in HeLa cells; 200,000 tested, 0.01% active; Potency, µM (series often up to 46.1 µM), usual class: inhibitors; HeLa LMNA splicing GFP/RFP minigene ratio, 48 h; AID 1487; active means well fitted inhibition curve with a large enough effect in the signal ratio, with a control signal flat, not every such curve was filed as active; inconclusive means small, poorly fitted or top-dose-only effect, or effect the other way, or a change in a side signal; the % refers to the signal ratio
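Read-out is the ratio of GFP to DsRed2 object intensity, acquired by 488 nm laser-scanning cytometry on HeLa lamin A-EGFP minigene reporter cells. Compound incubation 48 hrs at 37 °C in Opti-MEM with 2% FBS; DMSO 0.5% final.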
PNC assembly inh – blocks assembly of the perinucleolar compartment. PC3M PTB-GFP, PNC prevalence imaging, 16 h; hits give low values. activity change (PNC), negative = inhibition, % at 10 µM. 140,000 tested, 3.1% active;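 active means readout at or below -70, meaning at least 70% loss of cells showing the perinucleolar compartment, a nuclear body marking cancer cells; inconclusive means readout between -30 and a set limit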
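PC3M cells stably expressing PTB-GFP, 750–1000 cells/well, treated 16 h at 37 °C with compound (23 nl of library stock), in duplicate. After paraformaldehyde fixation and Hoechst stain, imaged at 20x; PNC prevalence scored by image analysis.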
IMPase cell inh – IMPase inhibition in cells; P97697; CHO-M1 cells, IP1 accumulation, HTRF TR-FRET ratio; inhibition (IP1 accumulation), % at 46.1 µM; 120,000 tested, under 10 active; AID 901; active means well fitted curve in the direction sought with a large enough effect in the signal ratio, not every such curve was filed as active; inconclusive means small, poorly fitted or top-dose-only effect, or a change in a side signal; inactive means no such curve, though single readings can be large or run the other way; the % refers to the signal ratio;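 further: cells stimulated with carbachol in lithium chloride buffer; higher means more IMPase inhibition seen as more IP1 and lower FRET ratio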
Target sequence (P97697 whole entry, looked up): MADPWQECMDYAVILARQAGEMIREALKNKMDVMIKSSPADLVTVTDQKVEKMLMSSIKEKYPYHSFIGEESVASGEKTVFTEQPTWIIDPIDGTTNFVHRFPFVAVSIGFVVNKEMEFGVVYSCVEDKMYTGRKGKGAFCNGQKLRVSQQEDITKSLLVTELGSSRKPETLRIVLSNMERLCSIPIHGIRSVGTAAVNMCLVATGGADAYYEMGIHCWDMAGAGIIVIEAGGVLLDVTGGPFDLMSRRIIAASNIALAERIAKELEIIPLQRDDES
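Seeded CHO-M1 cells were dosed with compound at up to 46 uM, stimulated with carbachol for 30 min, then lysed in IP-One detection reagents. Higher IP1 lowers the TR-FRET signal.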
Hits are given with their value; . = inactive; ? = inconclusive; / = not tested or not shown; [ ] = another dose, or the depositor's remark. Shown are actives, neighbours in structure and some others; about 10% of the full set was active somewhere. Unless noted, the call rests on the fitted dose curve; in most records, active means well fitted inhibition curve with a large enough effect (not every such curve was filed as active); inconclusive means small, poorly fitted or top-dose-only effect, or another doubt; inactive means no such curve, though single readings can be large or run the other way.

SMILES | ALDH1A1 block | KinaseGlo FLuc | HPGD block | LMNA splice mod | PNC assembly inh | IMPase cell inh
CCOC(=O)c1c(NC(=O)CCCOc2ccc(C)cc2)sc2c1CCC(C)C2 (stereo not given) | / | / | / | / | / | .
CC1CCCC(NC2CCCCNC2=O)C1 (stereo not given) | . | . | . | . | . | .
N#Cc1c(N)n[nH]c1-c1cc2c([nH]1)CCCC2 | . | . | . | . | -100.0 | .
CCCCc1ccc(N2C(=O)[C@@H]3C(CC(N)=O)NC4(C(=O)Nc5ccc(F)cc54)[C@@H]3C2=O)cc1 (stereo not given in full) | 14.1µM | . | . | . | . | .
CCOc1cc(C(=O)N2CCc3c([nH]c4ccccc34)C2c2ccccc2)cc(OCC)c1OCC (stereo not given) | / | / | / | . | / | /
Cc1ccc(C(=O)NC(=S)NCC2CCCO2)cc1Br (stereo not given) | 8.9µM | . | . | ? | . | /
CCn1cc(C(=O)NCc2cccnc2)c2cc(OC)c(OC)cc2c1=O | 25µM | . | . | . | ? | .
O=C(CSc1nc2c(sc3ccccc32)c(=O)n1CCc1ccccc1)NCc1ccco1 | . | . | . | . | . | .
O=C(Nc1ccccc1)c1ccc(Cc2nc3ccccc3[nH]2)cc1 | . | . | . | / | / | /
CCCCC(=O)Nc1ccc2c(c1)nc1n2CCSC1 | 18µM | . | 32µM | . | . | .
CCc1ccc(NC(=O)C(=O)NCC2CCCO2)cc1 (stereo not given) | . | . | / | . | / | /
Cc1ccc(C2NC(=S)NC3=C2C(=O)CCC3)cc1 (stereo not given) | ? | . | / | . | / | /
O=C(NC(Cc1c[nH]c2ccccc12)c1nnc2n1CCCCC2)c1ccccc1Cl (stereo not given) | . | . | 25µM | . | . | .
CCn1c(SCC(=O)Nc2ccc3c(c2)OCCO3)nnc1-c1ccco1 | ? | . | . | . | . | .
Cc1ccc(OCCSc2nc(N)cc(N)n2)cc1 | . | . | / | / | / | /
Cc1ccc(C)c(-n2c(SCC(N)=O)nnc2-c2ccccn2)c1 | . | . | . | . | . | .
COC(=O)c1cc(NC(=O)CN(c2ccccc2)S(=O)(=O)N(C)C)ccc1Cl | / | / | / | / | / | .
CC(=O)c1cc(NC(=O)c2cccc(C(F)(F)F)c2)c(=O)oc1C | 3.5µM | . | / | / | / | /
Cc1ccc(-c2c(C(=O)NCc3ccc(F)cc3)oc(=O)c3ccccc23)cc1 | 7.1µM | . | . | . | ? | /
Cc1ccc(NC(=S)NC(=O)c2c(-c3ccccc3Cl)noc2C)cc1 | 7.9µM | . | . | . | . | .
CCOc1ccc(Cn2c(O)cc(=O)[nH]c2=O)cc1 | 18µM | . | . | . | . | /
Cc1ccc([N+](=O)[O-])cc1NC(=O)c1ccc(C(C)(C)C)cc1 | . | . | 16µM | . | ? | .
Cc1ccc2[nH]c(=O)c3cc(C(=O)N(C)Cc4ccco4)sc3c2c1 | ? | . | ? | . | . | .
CC(C)NC(=O)N1CCCC2(CCN(C(=O)c3ccco3)CC2)C1 | . | . | . | / | / | /
CC(C)CN(C(=O)CN1CCN(c2ccccc2O)CC1)c1c(N)n(CC(C)C)c(=O)[nH]c1=O | . | . | . | . | -86 | /
SMILES | ALDH1A1 block | KinaseGlo FLuc | HPGD block | LMNA splice mod | PNC assembly inh | IMPase cell inh
Cc1ccc(S(=O)(=O)N[C@H]2COC(=O)C/C=C\[C@@H](C)COC(=O)C/C=C\[C@@H]2C)cc1 | .[13.5 µM] | / | / | / | / | /
O=C(O)C1CCCN1S(=O)(=O)c1ccc(Br)s1 (stereo not given) (tested in a mixture with another compound) | . | . | . | . | . | .
O=C(NCC(c1cccs1)S(=O)(=O)c1cccs1)c1cccc(F)c1 (stereo not given) | / | / | / | . | / | /
N#C/C(=N/Nc1ccc([N+](=O)[O-])cc1)C(=N)N1CCCCC1 | ? | . | / | / | / | /
O=C1CC(N(O)C2CC(=O)N(Cc3ccccc3)C2=O)C(=O)N1Cc1ccccc1 (stereo not given) | 7.08µM | . | 31.6µM | . | . | .
O=C(OCC(=O)N1CCN(c2ccccc2)CC1)c1ccco1 | 2.2µM | . | . | . | . | .
COC(=O)c1ccc(-c2ccc(/C=N/N3C(=O)C4C5C=CC(CC5)C4C3=O)o2)cc1 (stereo not given) | . | . | / | / | / | /
CCN(CC)S(=O)(=O)c1ccc2c(c1)N(CC(=O)N1CCN(c3cccc(OC)c3)CC1)C(=O)CO2 | / | / | / | . | / | /
NNC(=O)CCc1ccc2ccc3ccccc3c2c1 | .[13.5 µM] | .[7.66 µM] | . | / | / | /
O=C(CN1CCN(Cc2ccccc2Cl)C1=O)NCc1ccccc1Cl | / | / | / | / | / | .
Cc1cc(C2N=C(N)Nc3nc4ccccc4n32)c(C)n1-c1ccccc1Cl (stereo not given) | 1.12µM | . | . | . | -99.1 | .
NC(=O)c1sc2nc(N3CCOCC3)c3c(c2c1N)CCCC3 | ? | . | ? | . | . | ?
COc1ccccc1CNc1cc(-c2cccc(C#N)c2)ncn1 | ? | / | / | . | / | /
Cc1cc(C(=O)Nc2sc3c(c2C#N)CCC(C)C3)no1 (stereo not given) | ? | . | . | . | . | .
COC(=O)c1sccc1NC(=O)CN(C)NS(=O)(=O)c1ccc(F)cc1 | 1µM | . | . | . | . | .
COc1ccc2ccccc2c1/C=N/NC(=O)c1sc(N)c(C#N)c1C | ? | . | . | . | . | /
CC(=O)c1c(N2CCCCC2)nc(=O)n(-c2ccccc2)c1C | . | . | . | . | ? | .
Cc1ccc(CCC(=O)Nc2ccc(S(N)(=O)=O)cc2)o1 | 14µM | . | . | . | . | .
Cc1cc2c3c(c1)C(C)CC(C)(C)N3C(=O)C2=O (stereo not given) | 0.16µM | . | / | . | / | /
O=C(NCCO)c1ccc(Cl)cc1 | .[13.5 µM] | .[7.66 µM] | . | / | / | /
CCCCC(CC)COCCCN (stereo not given) | . | / | . | / | / | /
COc1ccccc1CN(Cc1c(Cl)cccc1Cl)S(=O)(=O)c1ccc(Br)cc1 | / | / | / | . | / | /
CC(C)CC(NC(=O)c1ccc(Cl)cc1)C(=O)O (stereo not given) | . | . | . | . | ? | .
CCn1c(SCC(=O)N/N=C(\C)c2ccncc2)nnc1-c1ccc(C)cc1 | 20µM | / | / | / | / | /
Cn1nnnc1SCC(=O)Nc1cccc([N+](=O)[O-])c1 | ? | . | / | . | / | /
SMILES | ALDH1A1 block | KinaseGlo FLuc | HPGD block | LMNA splice mod | PNC assembly inh | IMPase cell inh
O=C(CCNc1ccc(F)cc1)c1cccc([N+](=O)[O-])c1 | 0.22µM | . | . | . | . | .
CN1CCN(C(=O)c2cc3nc(-c4ccc(F)cc4)cc(C(F)(F)F)n3n2)CC1 | . | . | 11µM | . | . | .
CN1CCN(C(CNC(=O)C(=O)Nc2cccc(Cl)c2)c2ccc3c(c2)OCO3)CC1 (stereo not given) | / | / | / | . | / | /
COc1ccccc1C(=O)N(c1ccc(C)cc1)S(=O)(=O)c1ccc(Cl)cc1 | / | / | / | / | / | .
Cc1ccc(C)c(N2CCN(C(=O)C3CCC(CNS(=O)(=O)c4ccc(Br)s4)CC3)CC2)c1 (stereo not given) | / | / | / | / | / | .
Cc1ccc(C(=O)OCc2cc(=O)n3nc(CC(C)C)sc3n2)cc1 | / | / | / | . | / | /
CCCCCCCC1=Cc2ccccc2C(C(C(=O)OC)C(=O)OC)N1C(=O)OC (stereo not given) | .[13.5 µM] | .[7.66 µM] | . | ? | / | /
CCN(CC)CC(=O)n1c2c(c3ccccc31)CCCC2 | 31.6µM | . | . | . | -100.0 | .
CN(C)c1ccc(/C=N/N2C(=S)SC(C)(C)C2N(O)C(=O)Nc2ccc([N+](=O)[O-])cc2)cc1 (stereo not given) | 13µM | . | . | . | . | .
COc1cccc(-n2ccnc2SCC(=O)Nc2nc3ccc(C)cc3s2)c1 | / | / | / | . | / | /
Cc1ccc(Nc2nc(CSc3nnnn3C)cs2)cc1 | ? | . | . | . | . | .
